We go through twelve compounds from PubChem BioAssay (NCATS).

Inconclusive results are not listed. A number with no mark means an inactive call. Calls of active or inactive are those of the source. Calls follow the shape of the dose curve; as a rule, active = well fitted cell-killing curve with a large enough effect; inconclusive = small, poorly fitted or top-dose-only effect, or effect the other way; inactive = flat fitted curve, though single readings scatter.

Test in all cases: Primary qHTS to identify gynecologic anti-cancer compounds using libraries of approved drugs and bioactive compounds (AID 1345084); also: nearly all actives have a fitted effect of over 55% in size
One assay relates to C33A. To be noted: Gynecologic cancer cell panel viability, ATPlite luminescence, 48 h; series mostly up to 57.5 µM. Summed up: (§1)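 Cells, 1,000 per well, plated 16 h, then exposed 48 h at 37 C to compounds. Viability by ATPlite luminescence after 15 min at room temperature.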
For orientation: Cellular ATP, detected with luciferase, serves as a proxy for viable cell number.

The test system of another assay is CAOV3. The settings on record: Gynecologic cancer cell panel viability, ATPlite luminescence, 48 h; series mostly up to 57.5 µM. Summed up: as §1
The next assay has as its system CASKI. The settings on record: Gynecologic cancer cell panel viability, ATPlite luminescence, 48 h; series mostly up to 57.5 µM. Summed up:
as §1

Another assay concerns Es-2. To be noted: Gynecologic cancer cell panel viability, ATPlite luminescence, 48 h; series mostly up to 57.5 µM. Summed up: as §1
The test system of the next assay is HeLa. The settings on record: Gynecologic cancer cell panel viability, ATPlite luminescence, 48 h; series mostly up to 57.5 µM. Summed up:
as §1

A further assay relates to Hek293T. The settings on record: Gynecologic cancer cell panel viability, ATPlite luminescence, 48 h, control line for the selectivity index; series mostly up to 57.5 µM. Summed up:
as §1

The test system of a further assay is JEG-3. To be noted: Gynecologic cancer cell panel viability, ATPlite luminescence, 48 h; series mostly up to 57.5 µM. Summed up: as §1
Another assay relates to OV90. The settings on record: Gynecologic cancer cell panel viability, ATPlite luminescence, 48 h; series mostly up to 57.5 µM. Summed up: as §1
For a further assay, the system named is PA-1. The settings on record: Gynecologic cancer cell panel viability, ATPlite luminescence, 48 h; series mostly up to 57.5 µM. The method, boiled down: as §1
Another assay relates to SKOV3. To be noted: Gynecologic cancer cell panel viability, ATPlite luminescence, 48 h; series mostly up to 57.5 µM. The method, boiled down:
as §1

A further assay concerns Tov-21-G. To be noted: Gynecologic cancer cell panel viability, ATPlite luminescence, 48 h; series mostly up to 57.5 µM. Summed up:
as §1

Another assay relates to Tov112D. To be noted: Gynecologic cancer cell panel viability, ATPlite luminescence, 48 h; series mostly up to 57.5 µM. Summed up:
as §1
% is scaled to controls: 0 for no effect and ±100 for the full control effect; potency is read from the fitted curve at half-maximal effect.

With `CC1=CC2/C=C(\C)CC[C@@H](O)[C@@H](O)[C@@H]3O[C@@H]3C(=O)[C@]23C(=O)N[C@@H](CC(C)C)[C@@H]3[C@@H]1C` (some centres undefined), the Potency entry with C33A, in the assay with CAOV3, with CASKI, in the assay on Es-2, in the assay on HeLa and with Hek293T was “inactive” in each case. The Potency entry in the assay with JEG-3, in the assay on OV90, with PA-1, with SKOV3, with Tov-21-G and in the assay with Tov112D was “inactive” each time.

For the compound `COC(=O)[C@H](O)[C@H]1C(C)(C)[C@H](OC(=O)C(C)C)[C@@]2(O)C(=O)[C@]1(C)C1CC[C@]3(C)C(CC(=O)O[C@H]3c3ccoc3)[C@]13O[C@@H]32` (some centres undefined), the Potency result in the assay with C33A, in the assay with CAOV3, in the assay on CASKI, with Es-2, with HeLa and with Hek293T was “inactive” each time. For the same compound, the Potency entry with JEG-3, with OV90, in the assay with PA-1, with SKOV3, with Tov-21-G and with Tov112D was “inactive” each time.

Take `COc1cc(C(=O)OC[C@@]2(O)CO[C@@H](O[C@H]3[C@H](Oc4ccc(C(=O)O)cc4OC)O[C@H](CO)[C@@H](O)[C@@H]3O)[C@@H]2O)ccc1O`: the Potency entry in the assay on C33A, with CAOV3, with CASKI, in the assay on Es-2, in the assay on HeLa and in the assay on Hek293T was “inactive” each time. The Potency result in the assay on JEG-3, in the assay with OV90, with PA-1, with SKOV3, with Tov-21-G and with Tov112D was “inactive” each time.

Take `OC[C@H]1O[C@@H](OC(CCCCc2ccc(O)cc2)CCc2ccc(O)cc2)[C@H](O)[C@@H](O)[C@@H]1O` (some centres undefined): the Potency result in the assay on C33A, with CAOV3, in the assay on CASKI, with Es-2, in the assay on HeLa and in the assay with Hek293T was “inactive” each time. For the same compound, the Potency result in the assay on JEG-3, in the assay on OV90, in the assay on PA-1, in the assay on SKOV3, in the assay on Tov-21-G and in the assay with Tov112D was “inactive” in each case.

For `CCCn1c(=O)c2[nH]c(-c3ccc(OCC(=O)O)cc3)nc2n(CCC)c1=O`, the Potency entry in the assay with C33A, in the assay with CAOV3, in the assay on CASKI, in the assay with Es-2, in the assay on HeLa and in the assay with Hek293T was “inactive” throughout. In addition, the Potency result in the assay with JEG-3, in the assay on OV90, in the assay on PA-1, with SKOV3, with Tov-21-G and with Tov112D was “inactive” throughout.

Regarding `CC(=O)O[C@H]1[C@H](O[C@H]2[C@@H]3C=CO[C@@H](O[C@@H]4O[C@H](CO)[C@@H](O)[C@H](O)[C@H]4O)[C@@H]3[C@@]3(CO)O[C@@H]23)O[C@@H](C)[C@H](OC(=O)/C=C/c2ccccc2)[C@H]1OC(=O)/C=C/c1ccccc1`, the activity change, negative = cytotoxicity is 1.54% [at 11.6 µM] in the assay with C33A; 23.2% [at 11.6 µM] in the assay on CAOV3; 9.13% [at 11.6 µM] in the assay with CASKI; 2.44% [at 11.6 µM] in the assay on Es-2; -1.93% [at 11.6 µM] in the assay on HeLa; -2.9% [at 11.6 µM] in the assay on Hek293T. Besides, the activity change, negative = cytotoxicity in the assay on JEG-3 was -3.47% [at 11.6 µM]; with OV90 it was 3.4% [at 11.6 µM]; in the assay on PA-1, 16.9% [at 11.6 µM]; with SKOV3, 5.38% [at 11.6 µM]; in the assay with Tov-21-G, -0.504% [at 11.6 µM]; with Tov112D, 5.71% [at 11.6 µM].

In the case of `O=C(CN1C(=O)C2(CCCC2)NCC1c1cc(F)cc(F)c1)Nc1ccc2c(c1)CC1(C2)C(=O)Nc2ncccc21` (centres undefined), the Potency entry in the assay with C33A, in the assay with CAOV3, with CASKI, in the assay with Es-2, with HeLa and in the assay on Hek293T was “inactive” each time. Further, the Potency entry in the assay on JEG-3, in the assay with OV90, with PA-1, in the assay on SKOV3, in the assay with Tov-21-G and in the assay on Tov112D was “inactive” throughout.

For the compound `CCc1cccc(CC)c1NC(=O)c1nn(C)c2c1CCc1cnc(Nc3ccc(C(=O)NC4CCN(C)CC4)cc3OC(F)(F)F)nc1-2`, the Potency entry in the assay on C33A, in the assay on CAOV3, with CASKI, in the assay on Es-2, in the assay on HeLa and in the assay with Hek293T was “inactive” throughout. In addition, the Potency entry in the assay with JEG-3, in the assay on OV90, in the assay with PA-1, in the assay on SKOV3, in the assay on Tov-21-G and in the assay with Tov112D was “inactive” each time.

On to `CC(C)CCC1(O)C(=O)C(C)(C)C(O[C@@H]2O[C@H](CO)[C@@H](O)[C@H](O)[C@H]2O)C(C)(C)C1O` (some centres undefined), for which the Potency entry in the assay on C33A, in the assay on CAOV3, in the assay with CASKI, in the assay on Es-2, in the assay on HeLa and in the assay on Hek293T was “inactive” in each case. The Potency entry with JEG-3, in the assay with OV90, with PA-1, in the assay with SKOV3, with Tov-21-G and with Tov112D was “inactive” throughout.

Take `CC(=O)CCC1=C(C)C(O[C@@H]2O[C@H](CO)[C@@H](O)[C@H](O)[C@H]2O)C(O)CC1(C)C` (some centres undefined): the Potency entry with C33A, in the assay on CAOV3, in the assay on CASKI, in the assay with Es-2, in the assay with HeLa and in the assay with Hek293T was “inactive” each time. The Potency entry in the assay on JEG-3, in the assay with OV90, in the assay on PA-1, in the assay on SKOV3, in the assay on Tov-21-G and in the assay with Tov112D was “inactive” in each case.

With `c1cn2cc(-c3ccc4cn[nH]c4c3)nc(Nc3ccc(N4CCOCC4)cc3)c2n1`, the Potency in the assay with C33A was 2240 nM (active); in the assay with CAOV3, 2000 nM (active); with CASKI, 2820 nM (active); in the assay with Es-2, 2510 nM (active); with HeLa, 2820 nM (active); in the assay with Hek293T it was 2240 nM (active). The Potency in the assay on JEG-3 was 2820 nM (active); in the assay with OV90, 1780 nM (active); in the assay on PA-1, 1780 nM (active); in the assay with SKOV3, 2820 nM (active); in the assay with Tov-21-G, 2240 nM (active); with Tov112D it was 2240 nM (active).

Take `Cc1cc(C)nc(NS(=O)(=O)c2ccc(NC(=S)NC(=O)COc3ccc(Br)cc3Cl)cc2)n1`: the Potency result in the assay on C33A, in the assay on CAOV3, with CASKI, in the assay on Es-2, with HeLa and in the assay with Hek293T was “inactive” each time. The Potency entry in the assay on JEG-3, in the assay on OV90, with PA-1, with SKOV3, in the assay with Tov-21-G and in the assay on Tov112D was “inactive” each time.
